# IMPase Li cell = cell-permeable IMPase inhibitors with lithium potentiation. CHO-M1 cells, IP1 TR-FRET (IP-One), carbachol + lithium. Potency, µM (doses to about 59.4 µM), inactives show at the highest dose activity, negative = IMPase inhibition, hits mostly inhibitors. hit rate 0.35% among 210,000. AID 1457; active = well fitted curve in the direction sought with a large enough effect; inconclusive = small, poorly fitted or top-dose-only effect, or another doubt; inactive = no such curve, though single readings can be large; an effect the other way counts as inactive or inconclusive;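 also: IP1 builds up when IMPase is blocked and the TR-FRET signal falls; potency is read from the fitted curve at half-maximal effect; plate controls were basal vehicle for no effect and high inhibitor control for full effect; nearly all actives have a fitted effect of over 50% in size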
#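 Lithium-sensitised IP1 accumulation assay; M1-expressing CHO cells treated 30 min at 37C with compound. Competitive antibody detection by time-resolved FRET followed a 10 min room-temperature lysis step.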
# PNC inhibitor = inhibitors of perinucleolar compartment assembly. PC3M PTB-GFP, PNC prevalence imaging, 16 h; active compounds read low. activity change (PNC), negative = inhibition, % at 10 µM. hit rate 3.1% among 140,000. AID 2417;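 active = readout at or below -70, meaning at least 70% loss of cells showing the perinucleolar compartment, a nuclear body marking cancer cells; inconclusive = readout between -30 and a set limit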;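 also: plate controls were DMSO wells for no effect and camptothecin positive control wells for full effect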
#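 Compounds are pinned in duplicate onto adhered PC3M cells stably expressing GFP-tagged PTB and incubated 16 h at 37 C. Cells are then fixed, nuclei stained with Hoechst, and PNC-positive cells counted.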
# HPGD inh = blocks human HPGD enzyme activity; hit rate 4.3% among 150,000; purified HPGD, NADH fluorescence kinetic, PGE2 substrate; Potency, µM, for the others: top-dose activity change, negative = inhibition, hits mostly inhibitors; also: potency is read from the fitted curve at half-maximal effect
#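 20 nM HPGD preincubated 15 min at room temperature with compound in 50 mM Tris-HCl pH 8, 0.01% Tween 20. Started with 1 mM NAD+ and 30 uM prostaglandin E2; NADH fluorescence (360/450 nm) read 5 times over 30-s intervals, last minus first.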
# ALDH1A1 block = ALDH1A1 (human) enzyme inhibition. Purified ALDH1A1, NADH fluorescence, propionaldehyde substrate. Potency, µM (top dose mostly 75.3 µM), inactives show at the top dose activity, negative = inhibition, most hits filed as inhibitors. hit rate 7.3% among 220,000;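 also: potency is read from the fitted curve at half-maximal effect; plate controls were no enzyme wells and a reference inhibitor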
# IMPase cell inh = membrane-permeable compound that blocks inositol monophosphatase. P97697. CHO-M1 cells, IP1 accumulation, HTRF TR-FRET ratio. inhibition (IP1 accumulation), % at 46.1 µM. 120,000 tested, under 10 active. AID 901; active = well fitted curve in the direction sought with a large enough effect in the signal ratio, not every such curve was filed as active; inconclusive = small, poorly fitted or top-dose-only effect, or a change in a side signal; inactive = no such curve, though single readings can be large or run the other way; the % refers to the signal ratio;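 also: cells stimulated with carbachol in lithium chloride buffer; plate controls were DMSO basal wells for no effect and reference inhibitor wells for full effect; higher means more IMPase inhibition seen as more IP1 and lower FRET ratio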
#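 Measured: the HTRF emission ratio (665/620 nm) plus the 620 nm donor channel, each fitted to the Hill equation to give AC50. Cells were CHO-M1 given compounds up to 46 uM and a 30 min carbachol stimulation at 37C.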
# ALOX12 inhib = 12-hLO (ALOX12) enzyme inhibition. hit rate 0.12% among 150,000. Potency, µM (titrated, usually from 57.1 µM), inactives show top-dose activity change, negative = inhibition, hits mostly inhibitors. P18054. AID 1452. purified 12-hLO, xylenol orange hydroperoxide absorbance; active = well fitted curve in the direction sought with a large enough effect; inconclusive = small, poorly fitted or top-dose-only effect, or another doubt; inactive = no such curve, though single readings can be large; an effect the other way counts as inactive or inconclusive; also: potency is read from the fitted curve at half-maximal effect; nearly all actives have a fitted effect of over 55% in size
# Target sequence (P18054 whole entry, looked up): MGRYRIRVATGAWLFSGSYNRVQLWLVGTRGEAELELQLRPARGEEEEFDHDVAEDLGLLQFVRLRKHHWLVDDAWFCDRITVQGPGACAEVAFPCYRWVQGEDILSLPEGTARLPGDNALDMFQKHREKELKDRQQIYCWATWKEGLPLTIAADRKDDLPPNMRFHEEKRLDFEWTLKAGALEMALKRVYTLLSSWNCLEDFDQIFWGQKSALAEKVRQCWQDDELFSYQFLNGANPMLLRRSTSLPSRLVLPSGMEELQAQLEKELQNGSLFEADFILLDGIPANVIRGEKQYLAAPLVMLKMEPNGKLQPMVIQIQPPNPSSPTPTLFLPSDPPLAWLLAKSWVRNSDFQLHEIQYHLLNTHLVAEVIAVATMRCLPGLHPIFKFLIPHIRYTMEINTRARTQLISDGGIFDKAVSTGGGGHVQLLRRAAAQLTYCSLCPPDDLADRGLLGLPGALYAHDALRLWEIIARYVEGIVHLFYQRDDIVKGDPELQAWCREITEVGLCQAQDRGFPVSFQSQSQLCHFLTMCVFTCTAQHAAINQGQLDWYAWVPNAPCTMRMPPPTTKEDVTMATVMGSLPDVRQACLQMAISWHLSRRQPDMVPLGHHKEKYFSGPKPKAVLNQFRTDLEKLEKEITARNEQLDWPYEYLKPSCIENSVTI
#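 Purified human 12hLO (150 nM), preincubated 15 min with compound, then 40 uM arachidonic acid for 30 min, room temperature, Hepes pH 7.0 with 0.01% Triton X-100. Hydroperoxide detected by ferrous iron/xylenol orange; 573/405 nm absorbance ratio gives reaction progress.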
# * hit, by the source's call; ? = inconclusive; . = not tested or not shown; [ ] = another dose, or the depositor's remark. A selection: hits, their analogues and other compounds. The true share with any hit is near 11%. Unless noted, calls follow the shape of the dose curve; as a rule, active = well fitted inhibition curve with a large enough effect (not every such curve was filed as active); inconclusive = small, poorly fitted or top-dose-only effect, or another doubt; inactive = no such curve, though single readings can be large or run the other way. Unless noted, % is scaled to controls: 0 for no effect and ±100 for the full control effect.
SMILES,IMPase Li cell,PNC inhibitor,HPGD inh,ALDH1A1 block,IMPase cell inh,ALOX12 inhib
O=C(/C=C/Nc1cccc(F)c1)c1ccco1,4.5%[38.3 µM],28.3,-25.5%,-13.3%,-1.0,4.7%
Brc1cccc(OCCCN2CCCCCC2)c1,17.6%,.,.,12.6µM*,.,.
CN(C)CCCCCNCCCNC(=O)/C=N\O,4.9%[38.3 µM],?,-0.1%,4.5%,1.1,1.4%
Cc1ccc(S(=O)(=O)N2CCN(C(=O)N(C)C)CC2)cc1,0.3%,.,.,-9.6%,.,.
O=C(c1cnccn1)N1CCC2(CC1)CN(c1cccc(-c3ccccc3)c1)C2,6.3%,.,-16.6%,-6.5%,.,-7.9%
O=C(O)CC1(O)C(=O)N(Cc2ccccc2)c2ccccc21 (stereo not given),1.4%,.,.,20µM*,.,.
C[C@@H](C(=O)Nc1ccc2ccccc2c1)[C@H]1C[C@]1(C)[C@H](NC(=O)Oc1ccc(F)cc1)c1ccccc1,-0.7%,.,-6.8%,?,.,-4.7%
O=C(O)/C=C/C(=O)Nc1ccc(NC(=O)c2ccccc2)c(Cl)c1,0.3%,.,.,2.24µM*,.,.
Cn1c(=O)c(Sc2ccccc2)c(O)c2ccccc21,.,.,.,25.1µM*,.,.
CC(C)(C)c1ccc(Oc2ccc(NC(=O)CCC(=O)OCC(=O)c3ccccc3)cc2)cc1,.,.,.,.,2.0,.
CCN(C(=O)c1cc2cc(OC)ccc2oc1=O)c1cccc(C)c1,31.7%[38.3 µM],?,?,?,-12.8,-8.7%
COc1ccc(S(=O)(=O)NCC(c2cccnc2)N2CCN(c3ccccc3)CC2)cc1C (stereo not given),7.1%[38.3 µM],49.8,-16.3%,12.6µM*,7.5,-6.3%
CCCOC(=O)c1ccc(Nc2cc(C)nc3ncnn23)cc1,-12.7%[38.3 µM],-26.5,-8.9%,?,3.4,-1.3%
C/C(N)=C(/C#N)C(=O)CSc1nnnn1-c1ccc(C)cc1C,-3.1%[38.3 µM],-133.4*,-11.8%,?,2.9,-16.1%
Cc1ccc(S(=O)(=O)N/N=C/c2cccc(OC3CSC3)c2)cc1,0.4%,-9.2,-15.4%,-5.2%,.,-4.2%
CCN=C1SC(C(=O)Nc2ccccc2)CC(=O)N1CC (stereo not given),38.4%[38.3 µM],-85.4*,-11.4%,?,4.2,-0.4%
CCCC(=O)NC(=S)Nc1ccc(Cl)cn1,8.2%[38.3 µM],37.6,-14.0%,25.1µM*,-8.5,-4.2%
N#Cc1c(-c2ccc(F)cc2)cc(-c2cccnc2)nc1N,?,-88.9*,?,?,.,-1.0%
Cc1cc2ncn(/N=C/c3ccc(-c4ccccc4)o3)c2cc1C,4.5%[38.3 µM],-9.3,?,-9.0%,1.9,-8.6%
CN(C)c1ccc(C(=S)NCc2ccco2)cc1,22.3%[38.3 µM],-17.1,?,5.01µM*,-3.7,-4.6%
Cc1cccc(-n2c(C)cc(C=C3C(=O)c4ccccc4C3=O)c2C)c1,7.0%[38.3 µM],-84.6*,-13.8%,1.58µM*,11.2,-20.9%
Oc1ccc2ccccc2c1CN1CCN(c2ccccc2F)CC1,11.1%,71.8,-26.4%,?,11.0,-0.8%
O=C(Nc1nnc(SCc2c(Cl)cccc2Cl)s1)C1CC(=O)N(c2ccc3c(c2)OCCO3)C1 (stereo not given),3.9%,.,.,3.55µM*,.,.
CCCCCCCCCC(=O)O[C@H](CC(=O)O)C[N+](C)(C)C,0.3%,.,-4.6%,-1.3%,-7.0,-3.1%
Cc1ccc(N(CC(N)=O)C2SC(=O)N(Cc3cccc(C(=O)O)c3)C2=O)cc1 (stereo not given),-5.3%[38.3 µM],28.8,-9.4%,20µM*,8.1,-13.2%
SMILES,IMPase Li cell,PNC inhibitor,HPGD inh,ALDH1A1 block,IMPase cell inh,ALOX12 inhib
CC(C)NC(=O)N1CC2(CCN(S(=O)(=O)c3ccccc3)CC2)C1,-4.6%,.,-4.6%,1.8%,.,-0.8%
CC1(C)OC(=O)C(=NNc2ccc(Br)cc2)C(=O)O1,0.0%,-19.4,-15.2%,12.6µM*,.,-3.3%
CCOCCCn1c(C)nc2c(c1=O)c1nc3ccccc3nc1n2-c1ccc(C)cc1,-22.7%[38.3 µM],3.9,-16.4%,8.1%,-5.7,0.1%
N#C/C(=C\c1ccc(N2CCOCC2)o1)c1ccccc1,27.5%[38.3 µM],-90.1*,?,11.2µM*,3.6,-13.6%
COc1ccc(NS(=O)(=O)c2cc(Cl)ccc2Cl)cc1S(=O)(=O)N1CCCCC1,-0.2%,.,.,-5.8%,.,.
CCOC(=O)c1cnc(SCCc2ccccc2)nc1N,-6.2%[38.3 µM],60.8,-9.4%,-6.1%,3.7,6.5%
CC(=O)N(Cc1cc2c(C)cc(C)cc2[nH]c1=O)C1CCCCC1,-25.5%[38.3 µM],-16.3,-22.1%,?,?,-8.5%
C=CCN1c2ccccc2[C@]23C[C@@H](C(=O)OC)N(S(=O)(=O)c4ccc(C)cc4)C2=NC(C(=O)OC)=C(C(=O)OC)[C@H]13,-13.0%,.,-3.5%,-8.5%[13.5 µM],.,-1.5%[11.4 µM]
CCOC(=O)C1=C(C)N=C2SC(C)C(=O)N2C1c1ccc(OC(C)=O)c(OC)c1 (stereo not given),6.3%,-100.0*,-2.3%,-2.3%,3.2,-5.4%
CCOC(=O)c1c(NC(=O)CN2C(=O)NC3(CCC(C)CC3)C2=O)sc(C)c1-c1ccc(C)cc1 (stereo not given),7.9%,-8.0,-20.0%,5.8%,.,5.4%
Cc1ccccc1-n1c(C)cc(/C=C(\C#N)C(=O)NCC2CCCO2)c1C (stereo not given),10.7%,37.2,-12.3%,14.1µM*,.,-4.1%
NC(=O)c1c(NC(NC(=O)c2ccco2)(C(F)(F)F)C(F)(F)F)sc2c1CCCC2,20.6%[38.3 µM],?,-5.5%,31.6µM*,6.9,-11.5%
O=C(CSc1ncnc2c1oc1ccccc12)N1CCCc2ccccc21,6.4%,?,-18.9%,?,-0.1,1.0%
O=C(O)c1ccc2c(c1)ncn2C1CCCCC1,23.1%[38.3 µM],?,-11.4%,-3.7%,3.3[1.84 µM],-0.5%
N=C(N)SCCc1ccc(OCc2ccc([N+](=O)[O-])cc2)cc1,38.3%,.,-11.5%,?,9.1,-22.6%
c1ccc(C(c2ccccc2)N2CCC3(CCNCC3)CC2)cc1,23.9%,.,-9.1%,0.7%,.,-0.6%
COCn1c2ccccc2c2nnc(C(=O)O)nc21,.,.,.,5.7%[13.5 µM],.,.
CCc1nc(NCc2ccc3c(c2)OCO3)c2oc3ccccc3c2n1,15.4%[38.3 µM],?,-11.5%,12.6µM*,0.6,-14.8%
CC(C)=CCC/C(C)=C/COc1c2occc2cc2ccc(=O)oc12,29.6%,.,?,8.91µM*,2.3,-16.9%
CCOC(=O)C1=NN(c2ccccc2)C(=O)/C1=C\c1ccc(N(C)C)cc1,12.6%,-3.1,12.6µM*,1.58µM*,-1.6,-1.8%
COc1cccc(N2C(=O)C(CC(=O)Nc3ccc(F)cc3)N(C3CCCCC3)C2=O)c1 (stereo not given),27.2%[38.3 µM],-29.4,-2.7%,7.8%,18.0,-5.6%
COC(=O)c1cc(C(=O)OC)cc(N2C(=O)CC(NNC(=O)c3ccccc3Br)C2=O)c1 (stereo not given),0.4%[38.3 µM],26.1,-12.3%,-15.9%,1.9,6.5%

# Assay outcomes (PubChem BioAssay)
